The full data set covers some 7,900 targets. This sample favours those with a hit. About 0.6% of all pairs of compound and target were hits. Values without a mark were called inactive.
Compound: Cc1nc(Nc2n[nH]c3c2CN(C(=O)N[C@H](CN(C)C)c2ccccc2)C3(C)C)c2sccc2n1
Experiment: log2 fold change, soluble protein after heating vs DMSO (PISA); higher = thermal stabilisation; K562 cells, 10 uM, 30 min; active = over 0.2 and 3.5 SD of the protein, either way, in both replicates (recomputed)
Method in brief: (§1)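 K562 cells at 2×10^6 cells/mL were exposed to 10 μM compound for 30 min, then aliquots were heated for 3 min across 48°C-58°C, pooled, and extracted in PBS containing 0.5% NP-40 at 4°C. The supernatant after 21,000xg for 90 min was taken as soluble protein and measured by TMTpro 16plex LC-MS/MS with channel sums equalised. Thermal stability is reported relative to control samples, with values from duplicates. Fold changes are given on a log2 scale.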

Sequence of UniProt Q00534 (Q00534 whole entry, looked up): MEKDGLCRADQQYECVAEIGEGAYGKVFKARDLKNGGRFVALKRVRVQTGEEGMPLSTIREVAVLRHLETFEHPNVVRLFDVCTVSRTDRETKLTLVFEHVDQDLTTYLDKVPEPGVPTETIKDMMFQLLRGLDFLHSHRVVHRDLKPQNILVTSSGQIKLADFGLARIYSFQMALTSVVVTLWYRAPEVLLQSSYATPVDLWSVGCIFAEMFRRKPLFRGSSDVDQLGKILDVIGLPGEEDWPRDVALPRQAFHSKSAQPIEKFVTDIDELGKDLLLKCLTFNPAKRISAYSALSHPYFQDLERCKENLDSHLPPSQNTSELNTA
Sequence of UniProt P68400 (P68400 whole entry, looked up): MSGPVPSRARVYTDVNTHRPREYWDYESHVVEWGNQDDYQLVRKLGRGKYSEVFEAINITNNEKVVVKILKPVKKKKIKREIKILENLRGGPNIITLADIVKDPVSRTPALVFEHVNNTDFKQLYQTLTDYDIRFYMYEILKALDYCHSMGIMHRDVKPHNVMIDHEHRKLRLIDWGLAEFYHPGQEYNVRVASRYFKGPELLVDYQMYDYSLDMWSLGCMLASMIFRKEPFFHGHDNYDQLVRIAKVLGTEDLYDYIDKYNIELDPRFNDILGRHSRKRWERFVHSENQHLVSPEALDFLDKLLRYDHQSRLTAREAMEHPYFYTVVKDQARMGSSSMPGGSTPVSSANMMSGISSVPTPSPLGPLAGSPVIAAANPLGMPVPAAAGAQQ
Sequence of UniProt Q96JB5 (Q96JB5 whole entry, looked up): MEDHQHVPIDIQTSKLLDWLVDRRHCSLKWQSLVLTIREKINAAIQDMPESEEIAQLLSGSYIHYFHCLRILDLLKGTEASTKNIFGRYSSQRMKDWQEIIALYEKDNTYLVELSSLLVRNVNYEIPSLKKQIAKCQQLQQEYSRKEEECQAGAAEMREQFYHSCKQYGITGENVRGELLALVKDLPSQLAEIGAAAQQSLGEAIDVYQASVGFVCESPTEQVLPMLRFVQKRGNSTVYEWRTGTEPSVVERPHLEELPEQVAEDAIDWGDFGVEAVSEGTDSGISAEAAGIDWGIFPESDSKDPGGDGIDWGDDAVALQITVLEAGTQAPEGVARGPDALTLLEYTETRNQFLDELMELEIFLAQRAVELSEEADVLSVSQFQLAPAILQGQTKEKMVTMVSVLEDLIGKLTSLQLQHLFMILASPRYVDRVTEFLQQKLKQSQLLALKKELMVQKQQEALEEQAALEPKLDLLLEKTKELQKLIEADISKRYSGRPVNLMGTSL
Sequence of UniProt P83916 (P83916 whole entry, looked up): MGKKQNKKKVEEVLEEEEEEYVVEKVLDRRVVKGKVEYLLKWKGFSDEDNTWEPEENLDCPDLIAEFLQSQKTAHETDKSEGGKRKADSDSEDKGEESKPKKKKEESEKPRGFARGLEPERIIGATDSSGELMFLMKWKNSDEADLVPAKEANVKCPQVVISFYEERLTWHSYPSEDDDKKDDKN
Sequence of UniProt P51790 (P51790 whole entry, looked up): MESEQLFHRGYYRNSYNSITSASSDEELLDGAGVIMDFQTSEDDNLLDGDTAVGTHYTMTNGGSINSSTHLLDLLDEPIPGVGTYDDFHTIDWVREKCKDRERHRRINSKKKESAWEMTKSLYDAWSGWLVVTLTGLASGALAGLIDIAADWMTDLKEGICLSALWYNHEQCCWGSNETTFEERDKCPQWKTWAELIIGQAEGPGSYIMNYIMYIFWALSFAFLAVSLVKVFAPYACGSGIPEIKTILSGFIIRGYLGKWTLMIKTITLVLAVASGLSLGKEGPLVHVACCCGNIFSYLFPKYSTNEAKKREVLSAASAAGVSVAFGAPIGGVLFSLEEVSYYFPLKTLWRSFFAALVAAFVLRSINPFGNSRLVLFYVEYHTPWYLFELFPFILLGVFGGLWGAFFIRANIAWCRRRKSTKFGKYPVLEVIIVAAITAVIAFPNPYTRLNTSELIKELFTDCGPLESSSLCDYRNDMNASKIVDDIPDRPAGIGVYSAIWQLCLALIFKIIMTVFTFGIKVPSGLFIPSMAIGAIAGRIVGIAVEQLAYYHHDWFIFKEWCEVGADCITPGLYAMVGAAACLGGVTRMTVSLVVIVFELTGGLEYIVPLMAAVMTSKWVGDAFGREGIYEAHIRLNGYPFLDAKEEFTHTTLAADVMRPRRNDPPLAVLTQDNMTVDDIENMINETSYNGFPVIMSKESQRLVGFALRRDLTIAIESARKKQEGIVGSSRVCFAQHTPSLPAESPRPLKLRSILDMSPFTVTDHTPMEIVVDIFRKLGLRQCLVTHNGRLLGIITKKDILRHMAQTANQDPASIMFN
Sequence of UniProt Q99807 (Q99807 whole entry, looked up): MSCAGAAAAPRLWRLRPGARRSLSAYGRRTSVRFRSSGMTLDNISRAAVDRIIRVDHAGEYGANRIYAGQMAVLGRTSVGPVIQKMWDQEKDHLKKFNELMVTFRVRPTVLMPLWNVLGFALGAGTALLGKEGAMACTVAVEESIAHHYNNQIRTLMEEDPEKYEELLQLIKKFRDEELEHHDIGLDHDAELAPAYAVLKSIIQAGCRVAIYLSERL
Sequence of UniProt O14578 (O14578 whole entry, looked up): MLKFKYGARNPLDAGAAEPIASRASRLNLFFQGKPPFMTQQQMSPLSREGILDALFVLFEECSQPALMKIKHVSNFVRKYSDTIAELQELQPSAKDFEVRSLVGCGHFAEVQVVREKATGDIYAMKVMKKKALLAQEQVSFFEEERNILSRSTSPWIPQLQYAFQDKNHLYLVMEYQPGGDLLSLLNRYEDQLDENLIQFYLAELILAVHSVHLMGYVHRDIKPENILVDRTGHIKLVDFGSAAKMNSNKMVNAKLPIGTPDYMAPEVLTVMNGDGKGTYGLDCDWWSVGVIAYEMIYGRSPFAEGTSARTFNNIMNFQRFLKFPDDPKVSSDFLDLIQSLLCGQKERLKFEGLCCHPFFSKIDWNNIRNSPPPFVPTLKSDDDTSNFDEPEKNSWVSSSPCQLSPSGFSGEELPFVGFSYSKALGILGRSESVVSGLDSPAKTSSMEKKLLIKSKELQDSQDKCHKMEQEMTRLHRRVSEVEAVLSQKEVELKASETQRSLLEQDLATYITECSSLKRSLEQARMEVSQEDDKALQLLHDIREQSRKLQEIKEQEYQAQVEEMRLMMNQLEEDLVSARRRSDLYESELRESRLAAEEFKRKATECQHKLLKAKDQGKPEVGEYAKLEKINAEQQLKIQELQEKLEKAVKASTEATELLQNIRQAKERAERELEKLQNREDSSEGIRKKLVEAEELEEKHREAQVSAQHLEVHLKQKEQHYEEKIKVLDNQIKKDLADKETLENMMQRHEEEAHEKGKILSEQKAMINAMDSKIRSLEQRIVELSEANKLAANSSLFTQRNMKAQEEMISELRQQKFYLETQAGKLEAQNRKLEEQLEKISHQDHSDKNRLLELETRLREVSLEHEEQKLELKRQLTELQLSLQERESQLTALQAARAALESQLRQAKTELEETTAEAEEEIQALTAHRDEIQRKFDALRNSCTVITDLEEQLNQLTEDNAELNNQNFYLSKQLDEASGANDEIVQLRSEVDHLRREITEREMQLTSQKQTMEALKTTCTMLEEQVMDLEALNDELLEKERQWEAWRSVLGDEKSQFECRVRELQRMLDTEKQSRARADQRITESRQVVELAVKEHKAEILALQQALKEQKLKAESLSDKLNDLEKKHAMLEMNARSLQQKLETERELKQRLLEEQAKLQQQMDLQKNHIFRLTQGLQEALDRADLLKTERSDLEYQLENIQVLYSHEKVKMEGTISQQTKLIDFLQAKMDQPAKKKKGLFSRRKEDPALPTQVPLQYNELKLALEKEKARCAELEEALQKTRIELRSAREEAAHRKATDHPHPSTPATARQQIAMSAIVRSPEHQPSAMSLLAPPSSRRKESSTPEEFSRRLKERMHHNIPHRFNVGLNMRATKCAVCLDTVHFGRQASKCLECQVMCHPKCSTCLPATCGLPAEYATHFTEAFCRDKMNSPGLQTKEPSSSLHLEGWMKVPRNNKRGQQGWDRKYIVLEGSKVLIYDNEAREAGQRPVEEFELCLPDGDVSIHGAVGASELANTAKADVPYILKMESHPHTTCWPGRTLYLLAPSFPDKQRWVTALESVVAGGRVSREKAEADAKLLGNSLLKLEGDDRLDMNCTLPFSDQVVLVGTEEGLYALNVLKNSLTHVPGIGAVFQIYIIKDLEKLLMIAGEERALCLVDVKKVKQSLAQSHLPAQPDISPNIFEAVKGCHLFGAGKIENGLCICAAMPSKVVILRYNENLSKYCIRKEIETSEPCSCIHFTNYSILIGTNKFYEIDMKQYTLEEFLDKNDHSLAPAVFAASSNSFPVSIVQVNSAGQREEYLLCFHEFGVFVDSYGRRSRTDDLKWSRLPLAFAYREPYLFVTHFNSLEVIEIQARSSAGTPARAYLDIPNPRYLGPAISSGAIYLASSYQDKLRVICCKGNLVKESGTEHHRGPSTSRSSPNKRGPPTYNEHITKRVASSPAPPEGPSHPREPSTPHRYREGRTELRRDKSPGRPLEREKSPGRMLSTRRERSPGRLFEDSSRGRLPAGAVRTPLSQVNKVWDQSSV
Sequence of UniProt Q99627 (Q99627 whole entry, looked up): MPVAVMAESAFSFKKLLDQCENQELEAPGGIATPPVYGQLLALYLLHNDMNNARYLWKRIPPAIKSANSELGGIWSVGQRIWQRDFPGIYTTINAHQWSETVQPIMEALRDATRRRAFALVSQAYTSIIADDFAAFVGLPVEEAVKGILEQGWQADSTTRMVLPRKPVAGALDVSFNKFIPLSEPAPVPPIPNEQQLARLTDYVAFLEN
Sequence of UniProt P19397 (P19397 whole entry, looked up): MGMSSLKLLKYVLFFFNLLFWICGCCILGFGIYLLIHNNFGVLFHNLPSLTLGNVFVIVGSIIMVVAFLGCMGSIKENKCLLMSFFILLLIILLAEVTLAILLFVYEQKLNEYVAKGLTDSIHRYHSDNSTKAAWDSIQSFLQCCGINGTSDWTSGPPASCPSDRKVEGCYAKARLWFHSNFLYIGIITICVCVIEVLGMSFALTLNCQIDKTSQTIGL
Sequence of UniProt Q8NHZ8 (Q8NHZ8 whole entry, looked up): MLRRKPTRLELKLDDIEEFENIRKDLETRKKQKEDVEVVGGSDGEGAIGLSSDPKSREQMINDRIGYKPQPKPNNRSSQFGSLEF

Row | Target | log2 fold change
1 | CNDP2 (UniProt Q96KP4) | -0.015
2 | CSNK1A1 (UniProt P48729) | -0.008
3 | CNTN4 (UniProt Q8IWV2) | 0.01
4 | CRLF3 (UniProt Q8IUI8) | -0.117
5 | CDC123 (UniProt O75794) | 0.079
6 | CPT1A (UniProt P50416) | 0.021
7 | CERS2 (UniProt Q96G23) | -0.015
8 | COQ7 (UniProt Q99807) | -0.103
9 | CELF2 isoform 3 (UniProt O95319) | 0.013
10 | COPS8 (UniProt Q99627) | -0.008
11 | CBX1 (UniProt P83916) | -0.089
12 | CDK5RAP3 isoform 4 (UniProt Q96JB5) | 0.012
13 | CD53 (UniProt P19397) | 0.002
14 | CCNK isoform 4 (UniProt O75909) | 0.046
15 | COPS4 (UniProt Q9BT78) | -0.01
16 | COASY isoform 2 (UniProt Q13057) | 0.001
17 | CDKN2AIP (UniProt Q9NXV6) | 0.034
18 | CDK6 (UniProt Q00534) | -0.079

Row | Target | log2 fold change
19 | CHCHD1 (UniProt Q96BP2) | 0.02
20 | CLUH (UniProt O75153) | 0.108
21 | CALCOCO2 isoform 4 (UniProt Q13137) | 0.038
22 | COMT (UniProt P21964) | 0.119
23 | COPS3 (UniProt Q9UNS2) | 0.004
24 | CHERP (UniProt Q8IWX8) | -0.353
25 | CPSF6 isoform 2 (UniProt Q16630) | -1.43 (active)
26 | CDK13 (UniProt Q14004) | -0.149
27 | COMMD2 (UniProt Q86X83) | -0.069
28 | CDC26 (UniProt Q8NHZ8) | -0.059
29 | CLCN3 isoform 2 (UniProt P51790) | 0.034
30 | CAMKK2 (UniProt Q96RR4) | 0.226
31 | CHKA (UniProt P35790) | 0.149
32 | CSTF3 (UniProt Q12996) | 0.176
33 | CD55 isoform 7 (UniProt P08174) | 0.027
34 | CSNK2A1 (UniProt P68400) | 0.019
35 | CIT isoform 4 (UniProt O14578) | -0.065

Compound: Cc1nc(Nc2ncc(C(=O)Nc3c(C)cccc3Cl)s2)cc(N2CCN(CCO)CC2)n1 [dasatinib]
Experiment: as above
Method in brief: as §1

Row | Target | log2 fold change
36 | CNDP2 (UniProt Q96KP4) | -0.031
37 | CSNK1A1 (UniProt P48729) | 0.011
38 | CNTN4 (UniProt Q8IWV2) | 0.003
39 | CRLF3 (UniProt Q8IUI8) | -0.145
40 | CDC123 (UniProt O75794) | -0.032
41 | CPT1A (UniProt P50416) | -0.042
42 | CERS2 (UniProt Q96G23) | -0.113
43 | COQ7 (UniProt Q99807) | -0.006
44 | CELF2 isoform 3 (UniProt O95319) | -0.005
45 | COPS8 (UniProt Q99627) | 0.006
46 | CBX1 (UniProt P83916) | 0.084
47 | CDK5RAP3 isoform 4 (UniProt Q96JB5) | -0.082
48 | CD53 (UniProt P19397) | 0.078
49 | CCNK isoform 4 (UniProt O75909) | -0.013
50 | COPS4 (UniProt Q9BT78) | -0.023
51 | COASY isoform 2 (UniProt Q13057) | -0.132
52 | CDKN2AIP (UniProt Q9NXV6) | -0.041
53 | CDK6 (UniProt Q00534) | -0.01

Row | Target | log2 fold change
54 | CHCHD1 (UniProt Q96BP2) | -0.057
55 | CLUH (UniProt O75153) | -0.093
56 | CALCOCO2 isoform 4 (UniProt Q13137) | 0.01
57 | COMT (UniProt P21964) | 0.03
58 | COPS3 (UniProt Q9UNS2) | -0.02
59 | CHERP (UniProt Q8IWX8) | -0.086
60 | CPSF6 isoform 2 (UniProt Q16630) | 0.009
61 | CDK13 (UniProt Q14004) | -0.089
62 | COMMD2 (UniProt Q86X83) | -0.177
63 | CDC26 (UniProt Q8NHZ8) | 0.143
64 | CLCN3 isoform 2 (UniProt P51790) | 0.027
65 | CAMKK2 (UniProt Q96RR4) | 0
66 | CHKA (UniProt P35790) | 0.07
67 | CSTF3 (UniProt Q12996) | -0.021
68 | CD55 isoform 7 (UniProt P08174) | 0.096
69 | CSNK2A1 (UniProt P68400) | -0.03
70 | CIT isoform 4 (UniProt O14578) | -0.064

From the supplement of paper PMC10849652
